Results on 37 compounds are retold here after the supplement of paper PMC11634586.

Where a name gives a salt, the structure may show the parent alone. Unmarked numbers belong to inactive results.

The assay deals with NCI-H1688. The assay can be described thus: inhibition of cell viability relative to untreated control (fraction); higher = stronger growth inhibition, active = 0.5 or more. The settings on record: 30 µM; 24 h. In short, it runs like this: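 Inhibition of cell viability appears as a fraction, based on viability relative to untreated cells. The assay used NCI-H1688 small cell lung cancer cells seeded in 96-well plates at 3 × 10^3 cells/well, treated one day later with a natural compound library (TargetMol) at 30 µM for 24 h at 37°C and 5% CO2. Absorbance at 450 nm with Cell Counting Kit-8 was recorded in triplicate.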
As to `OC[C@H]1O[C@@H](O[C@@H]2OC=C[C@H]3[C@H](O)[C@@H]4O[C@]4(CO)[C@@H]23)[C@H](O)[C@@H](O)[C@@H]1O` [Catalpol], the “inhibition of cell viability” value is -0.0576. With `C/C=C(/C)C(=O)O[C@H]1[C@H](OC(C)=O)[C@@]2(CO)C(CC1(C)C)C1=CCC3[C@@]4(C)CCC(O[C@@H]5O[C@H](C(=O)O)[C@@H](O[C@@H]6O[C@H](CO)[C@@H](O)[C@H](O)[C@H]6O)[C@H](O)[C@H]5O[C@@H]5O[C@H](CO)[C@@H](O)[C@H](O)[C@H]5O)[C@](C)(CO)C4CC[C@@]3(C)[C@]1(C)C[C@H]2O.C/C=C(\C)C(=O)O[C@H]1[C@H](OC(C)=O)[C@@]2(CO)C(CC1(C)C)C1=CCC3[C@@]4(C)CCC(O[C@@H]5O[C@H](C(=O)O)[C@@H](O[C@@H]6O[C@H](CO)[C@@H](O)[C@H](O)[C@H]6O)[C@H](O)[C@H]5O[C@@H]5O[C@H](CO)[C@@H](O)[C@H](O)[C@H]5O)[C@](C)(CO)C4CC[C@@]3(C)[C@]1(C)C[C@H]2O` (some centres not stated) [Escin], the “inhibition of cell viability” value is 0.982 (active). In the case of `O=c1[nH]cnc2nc[nH]c12` [6-Hydroxypurine], the “inhibition of cell viability” value was -0.00202. For `COc1ccc2c(C)cc(=O)oc2c1` [7-Methoxy-4-methylcoumarin], the “inhibition of cell viability” value is -0.298.

`C[n+]1cc2c3c(ccc2c2ccc4cc5c(cc4c21)OCO5)OCO3` [Sanguinarine chloride]: the “inhibition of cell viability” value is 0.982 (active). As to `COC(=O)C1=CC[C@@]23CC[C@@H]([C@@](C)(/C=C/C=C(\C)C(=O)O)OC2=O)[C@@]3(OC(C)=O)CC1` [Pseudolaric Acid B], the “inhibition of cell viability” value is 0.813 (active). Turning to `OC[C@H]1O[C@@](CO)(O[C@H]2O[C@H](CO)[C@@H](O)[C@H](O)[C@H]2O)[C@@H](O[C@H]2O[C@H](CO)[C@@H](O)[C@H](O)[C@H]2O)[C@@H]1O` [Melezitose], the “inhibition of cell viability” value is -0.0856. As for `CC1CCC(C(C)C)C(O)C1` (racemic) [DL-Menthol], the “inhibition of cell viability” value is 0.0236. Take `CC(=O)O[C@@]12CO[C@@H]1C[C@H](O)[C@@]1(C)C(=O)[C@H](O)C3=C(C)[C@@H](OC(=O)[C@H](O)[C@@H](NC(=O)OC(C)(C)C)c4ccccc4)C[C@@](O)([C@@H](OC(=O)c4ccccc4)[C@H]21)C3(C)C` [Docetaxel trihydrate]: the “inhibition of cell viability” value is 0.635 (active). `O=c1ccc2ccc(O)cc2o1` [7-Hydroxycoumarin]: the “inhibition of cell viability” value was -0.0276. For `C[N+](C)(C)CC(O)CC(=O)[O-]` (stereo not drawn) [L(-)-Carnitine], the “inhibition of cell viability” value is 0.123.

For the compound `COc1ccc2cc3[n+](cc2c1OC)CCc1cc2c(cc1-3)OCO2` [Berberine hydrochloride], the “inhibition of cell viability” value was -0.108.

With `CC(C)c1cc(C(C)C)c(CC(=O)NS(=O)(=O)Oc2c(C(C)C)cccc2C(C)C)c(C(C)C)c1` [Avasimibe], the “inhibition of cell viability” value was 0.757 (active). The figure for `O=c1cc(-c2ccccc2)oc2cc(O)cc(O)c12` [Chrysin] is 0.197; for `O=C(O)[C@]1(O)C[C@@H](O)[C@@H](O)[C@H](O)C1` [Quinic acid] it is 0.126. As for `O=C1O[C@H]([C@@H](O)CO)C(O)=C1OP(=O)(O)O` [Sodium L-ascorbyl-2-phosphate], the “inhibition of cell viability” value was 0.0357. The figure for `C[C@@H]1CC[C@@]2(OC1)O[C@H]1C[C@H]3[C@@H]4CC=C5C[C@@H](O)CC[C@]5(C)[C@H]4CC[C@]3(C)[C@H]1[C@@H]2C` [Diosgenin] is -0.279. Turning to `CC(C)(CO)[C@@H](O)C(=O)NCCCO` [Dexpanthenol], the “inhibition of cell viability” value is -0.126.

On to `C[N+](C)(C)CC(=O)O` [Betaine], for which the “inhibition of cell viability” value is 0.299.

As for `Cc1coc2c1C(=O)C(=O)c1c-2ccc2c1CCCC2(C)C` [Tanshinone IIA], the “inhibition of cell viability” value was 0.958 (active). As to `COc1ccccc1O` [Guaiacol], the “inhibition of cell viability” value was -0.0875. The figure for `CC(C)(CO)[C@@H](O)C(=O)NCCC(=O)NCCSSCCNC(=O)CCNC(=O)[C@H](O)C(C)(C)CO` [D-Pantethine] is -0.262; for `CC(C)=C1C/C=C(\C)CC/C=C(\C)CC1=O` [Germacrone] it is 0.245; for `O=P(O)(O)O[C@H]1[C@H](OP(=O)(O)O)[C@@H](OP(=O)(O)O)[C@H](OP(=O)(O)O)[C@@H](OP(=O)(O)O)[C@H]1OP(=O)(O)O` [Phytic acid] it is -0.0495. As to `COc1ccc2ccc(=O)oc2c1CC=C(C)C` [Osthole], the “inhibition of cell viability” value is 0.166.

In the case of `O=C(O)[C@H]1O[C@@H](Oc2cc3oc(-c4ccc(O)cc4)cc(=O)c3c(O)c2O)[C@H](O)[C@@H](O)[C@@H]1O` [Scutellarin], the “inhibition of cell viability” value is -0.14.

In the case of `O=C(O)c1cc(=O)[nH]c(=O)[nH]1` [Orotic acid], the “inhibition of cell viability” value is -0.0262. For `Oc1cc2c(cc1O)[C@@H]1c3ccc(O)c(O)c3OC[C@]1(O)C2` [Hematoxylin], the “inhibition of cell viability” value is 0.0369. Turning to `NCCC[C@H](N)C(=O)O` [L-Ornithine], the “inhibition of cell viability” value was -0.0432. Turning to `Cc1ncc(C[n+]2csc(CCO)c2C)c(N)n1` [Thiamine hydrochloride], the “inhibition of cell viability” value was -0.123. As for `C[C@@H]1O[C@@H](O[C@H]2[C@H](Oc3cc(O)c(C(=O)CCc4ccc(O)cc4)c(O)c3)O[C@H](CO)[C@@H](O)[C@@H]2O)[C@H](O)[C@H](O)[C@H]1O` [Naringin dihydrochalcone], the “inhibition of cell viability” value is -0.031. For `CC(=O)c1c(O)cc(O)cc1O` [Phloracetophenone], the “inhibition of cell viability” value is 0.00993. For `C=C(NC(=O)C(=C)NC(=O)c1csc(C2=N[C@@H]3c4csc(n4)[C@H]4NC(=O)c5csc(n5)[C@H]([C@](C)(O)[C@@H](C)O)NC(=O)[C@H]5CSC(=N5)/C(=C/C)NC(=O)[C@H]([C@@H](C)O)NC(=O)c5csc(n5)[C@]3(CC2)NC(=O)[C@H](C)NC(=O)C(=C)NC(=O)[C@H](C)NC(=O)[C@H]([C@@H](C)CC)N[C@@H]2C=Cc3c([C@H](C)O)cc(nc3[C@H]2O)C(=O)O[C@@H]4C)n1)C(N)=O` [Thiostrepton] the value was 0.943 (active). The figure for `NC(=O)c1cccnc1` [Nicotinamide] is 0.0846. As for `CC[C@H](CC[C@@H](C)[C@H]1CC[C@H]2[C@@H]3CC=C4C[C@@H](O)CC[C@]4(C)[C@H]3CC[C@]12C)C(C)C` [Beta-Sitosterol], the “inhibition of cell viability” value is 0.185. In the case of `O=c1c(-c2ccc(O)cc2)coc2cc(O[C@@H]3O[C@H](CO)[C@@H](O)[C@H](O)[C@H]3O)cc(O)c12` [Genistin], the “inhibition of cell viability” value was 0.279.

With `C[C@@H]1O[C@@H](O[C@H]2[C@H](O[C@H]3CC[C@@]4(C)[C@@H](CC[C@]5(C)[C@@H]4CC=C4[C@@H]6CC(C)(C)CC[C@]6(C(=O)O[C@@H]6O[C@H](CO[C@@H]7O[C@H](CO)[C@@H](O[C@@H]8O[C@@H](C)[C@H](O)[C@@H](O)[C@H]8O)[C@H](O)[C@H]7O)[C@@H](O)[C@H](O)[C@H]6O)CC[C@]45C)[C@]3(C)CO)OC[C@H](O)[C@@H]2O)[C@H](O)[C@H](O)[C@H]1O` [Hederacoside C], the “inhibition of cell viability” value was 0.239.
